Measured values from PubChem BioAssay (NCATS).
Results filed as inconclusive are left out. Activity calls are given as the source filed them. The call rests on the fitted dose curve; in most records, active means well fitted cell-killing curve with a large enough effect; inconclusive means small, poorly fitted or top-dose-only effect, or effect the other way; inactive means flat fitted curve, though single readings scatter.

Assays:
Assay in all cases: Primary qHTS to identify gynecologic anti-cancer compounds using libraries of approved drugs and bioactive compounds (AID 1345084); further: nearly all actives have a fitted effect of over 55% in size
C33A = conditions: Gynecologic cancer cell panel viability, ATPlite luminescence, 48 h; series mostly up to 57.5 µM
Method in brief: (§1)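 Measured: luminescence after ATPlite addition (15 min, RT). Exposure: 48 h, 37 C, 5% CO2.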

CAOV3 = conditions: Gynecologic cancer cell panel viability, ATPlite luminescence, 48 h; series mostly up to 57.5 µM
Method in brief: as §1

CASKI = conditions: Gynecologic cancer cell panel viability, ATPlite luminescence, 48 h; series mostly up to 57.5 µM
Method in brief: as §1

Es-2 = conditions: Gynecologic cancer cell panel viability, ATPlite luminescence, 48 h; series mostly up to 57.5 µM
Method in brief: as §1

HeLa = conditions: Gynecologic cancer cell panel viability, ATPlite luminescence, 48 h; series mostly up to 57.5 µM
Method in brief: as §1

Hek293T = conditions: Gynecologic cancer cell panel viability, ATPlite luminescence, 48 h, control line for the selectivity index; series mostly up to 57.5 µM
Method in brief: as §1

JEG-3 = conditions: Gynecologic cancer cell panel viability, ATPlite luminescence, 48 h; series mostly up to 57.5 µM
Method in brief: as §1

OV90 = conditions: Gynecologic cancer cell panel viability, ATPlite luminescence, 48 h; series mostly up to 57.5 µM
Method in brief: as §1

PA-1 = conditions: Gynecologic cancer cell panel viability, ATPlite luminescence, 48 h; series mostly up to 57.5 µM
Method in brief: as §1

SKOV3 = conditions: Gynecologic cancer cell panel viability, ATPlite luminescence, 48 h; series mostly up to 57.5 µM
Method in brief: as §1

Tov-21-G = conditions: Gynecologic cancer cell panel viability, ATPlite luminescence, 48 h; series mostly up to 57.5 µM
Method in brief: as §1

Tov112D = conditions: Gynecologic cancer cell panel viability, ATPlite luminescence, 48 h; series mostly up to 57.5 µM
Method in brief: as §1
On the % scale 0 is the no-effect control and ±100 the full control effect.

COC(=O)C1=CO[C@@H](O[C@@H]2O[C@H](CO)[C@@H](O)[C@H](O)[C@H]2O)[C@@H]2[C@@H](C)[C@@H](O)C[C@H]12
inactive: Potency (C33A) | Potency (CAOV3) | Potency (CASKI) | Potency (Es-2) | Potency (HeLa) | Potency (Hek293T) | Potency (JEG-3) | Potency (OV90) | Potency (PA-1) | Potency (SKOV3) | Potency (Tov-21-G) | Potency (Tov112D)

CC[C@H](C)/C=C(C)/C=C/C(=O)Cc1cc(O)c(C)c(O)c1C=O
inactive: Potency (C33A) | Potency (CAOV3) | Potency (CASKI) | Potency (Es-2) | Potency (HeLa) | Potency (Hek293T) | Potency (JEG-3) | Potency (OV90) | Potency (PA-1) | Potency (SKOV3) | Potency (Tov-21-G) | Potency (Tov112D)

C[C@@H]1O[C@@H](O[C@H]2[C@H](OC(=O)[C@]34CCC(C)(C)C[C@H]3C3=CCC5[C@@]6(C)CC[C@H](O[C@@H]7O[C@H](CO[C@@H]8OC[C@H](O)[C@H](O)[C@H]8O)[C@@H](O)[C@H](O)[C@H]7O)C(C)(C)C6CC[C@@]5(C)[C@]3(C)C[C@H]4O)OC[C@@H](O)[C@@H]2O)[C@H](O)[C@H](O)[C@H]1O[C@@H]1OC[C@H](O)[C@H](O[C@@H]2OC[C@@H](O)[C@H](O)[C@H]2O)[C@H]1O (stereo partly drawn)
inactive: activity change, negative = cytotoxicity (C33A) 2.46% [at 6.55 µM] | activity change, negative = cytotoxicity (CAOV3) -15.5% [at 6.55 µM] | activity change, negative = cytotoxicity (CASKI) -13.2% [at 6.55 µM] | activity change, negative = cytotoxicity (Es-2) -2.02% [at 6.55 µM] | activity change, negative = cytotoxicity (HeLa) 18.3% [at 6.55 µM] | activity change, negative = cytotoxicity (Hek293T) -6.63% [at 6.55 µM] | activity change, negative = cytotoxicity (JEG-3) -1.75% [at 6.55 µM] | activity change, negative = cytotoxicity (OV90) -10.8% [at 6.55 µM] | activity change, negative = cytotoxicity (PA-1) 1.4% [at 6.55 µM] | activity change, negative = cytotoxicity (SKOV3) 14.1% [at 6.55 µM] | activity change, negative = cytotoxicity (Tov-21-G) -9.88% [at 6.55 µM] | activity change, negative = cytotoxicity (Tov112D) 9.32% [at 6.55 µM]

CC(=O)c1c(O)cc2cccc3c2c1CC(C)(O)O3 (stereo not drawn)
inactive: Potency (C33A) | Potency (CAOV3) | Potency (CASKI) | Potency (Es-2) | Potency (HeLa) | Potency (Hek293T) | Potency (JEG-3) | Potency (OV90) | Potency (PA-1) | Potency (SKOV3) | Potency (Tov-21-G) | Potency (Tov112D)

C=C1CC23CCC4[C@@](C)(CCC[C@@]4(C)C(=O)O)C2CCC1C3 (stereo partly drawn)
inactive: Potency (C33A) | Potency (CAOV3) | Potency (CASKI) | Potency (Es-2) | Potency (HeLa) | Potency (Hek293T) | Potency (JEG-3) | Potency (OV90) | Potency (PA-1) | Potency (SKOV3) | Potency (Tov-21-G) | Potency (Tov112D)

CC1=C(C)C(=O)OC(C(C)(O)C2CCC3C4CC=C5CC(OC6OC(COC7OC(CO)C(O)C(O)C7O)C(O)C(O)C6O)CC(O)C5(C)C4CCC32C)C1 (stereo not drawn)
inactive: Potency (C33A) | Potency (CAOV3) | Potency (CASKI) | Potency (Es-2) | Potency (HeLa) | Potency (Hek293T) | Potency (JEG-3) | Potency (OV90) | Potency (PA-1) | Potency (SKOV3) | Potency (Tov-21-G) | Potency (Tov112D)

O=C(c1ccc(C#Cc2cccc(F)c2)cn1)N1CC2CC2C1 (stereo not drawn)
inactive: Potency (C33A) | Potency (CAOV3) | Potency (CASKI) | Potency (Es-2) | Potency (HeLa) | Potency (Hek293T) | Potency (JEG-3) | Potency (OV90) | Potency (PA-1) | Potency (SKOV3) | Potency (Tov-21-G) | Potency (Tov112D)

CC1(C)CCCC2(C)C1C(O)C=C(CO)C2(O)C(=O)O (stereo not drawn)
inactive: Potency (C33A) | Potency (CAOV3) | Potency (CASKI) | Potency (Es-2) | Potency (HeLa) | Potency (Hek293T) | Potency (JEG-3) | Potency (OV90) | Potency (PA-1) | Potency (SKOV3) | Potency (Tov-21-G) | Potency (Tov112D)

CC(C)CNC(=O)/C=C/CCCCc1ccc2c(c1)OCO2
inactive: Potency (C33A) | Potency (CAOV3) | Potency (CASKI) | Potency (Es-2) | Potency (HeLa) | Potency (Hek293T) | Potency (JEG-3) | Potency (OV90) | Potency (PA-1) | Potency (SKOV3) | Potency (Tov-21-G) | Potency (Tov112D)

CC(C)(O)c1ccc2c(c1)C(=O)CC1[C@](C)(CO)CCC[C@]21C (stereo partly drawn)
inactive: Potency (C33A) | Potency (CAOV3) | Potency (CASKI) | Potency (Es-2) | Potency (HeLa) | Potency (Hek293T) | Potency (JEG-3) | Potency (OV90) | Potency (PA-1) | Potency (SKOV3) | Potency (Tov-21-G) | Potency (Tov112D)

COc1cccc2c1CCC[C@H]2CN(C)CCc1ccc2ccoc2c1
inactive: Potency (C33A) | Potency (CAOV3) | Potency (CASKI) | Potency (Es-2) | Potency (HeLa) | Potency (Hek293T) | Potency (JEG-3) | Potency (OV90) | Potency (PA-1) | Potency (SKOV3) | Potency (Tov-21-G) | Potency (Tov112D)

CC(=O)OC[C@@]12[C@@H](OC(C)=O)C[C@@H](C)[C@](C)([C@@H]3C[C@H]4C=CO[C@H]4O3)[C@H]1CCC[C@]21CO1
inactive: Potency (C33A) | Potency (CAOV3) | Potency (CASKI) | Potency (Es-2) | Potency (HeLa) | Potency (Hek293T) | Potency (JEG-3) | Potency (OV90) | Potency (PA-1) | Potency (SKOV3) | Potency (Tov-21-G) | Potency (Tov112D)

CC1(C)CC[C@]2(C(=O)O)CC[C@]3(C)C(=CCC4[C@@]5(C)CC[C@H](O[C@@H]6O[C@H](C(=O)O)[C@@H](O)[C@H](O)[C@H]6O)C(C)(CO)C5CC[C@]43C)C2C1 (stereo partly drawn)
inactive: Potency (C33A) | Potency (CAOV3) | Potency (CASKI) | Potency (Es-2) | Potency (HeLa) | Potency (Hek293T) | Potency (JEG-3) | Potency (OV90) | Potency (PA-1) | Potency (SKOV3) | Potency (Tov-21-G) | Potency (Tov112D)

C[C@@H](OC(=O)/C=C/c1ccc(O)cc1)C1=C[C@]2(C=C[C@@H]3C(C(=O)O)=CO[C@@H](O[C@@H]4O[C@H](CO[C@@H]5O[C@H](CO)[C@@H](O)[C@H](O)[C@H]5O)[C@@H](O)[C@H](O)[C@H]4O)[C@@H]32)OC1=O
inactive: Potency (C33A) | Potency (CAOV3) | Potency (CASKI) | Potency (Es-2) | Potency (HeLa) | Potency (Hek293T) | Potency (JEG-3) | Potency (OV90) | Potency (PA-1) | Potency (SKOV3) | Potency (Tov-21-G) | Potency (Tov112D)
